Screens (PubChem)
Cav32 inh – inhibitors of human Cav3.2 T-type calcium channel; O95180; Cav3.2-expressing cells, Fluo-4 calcium fluorescence FDSS; active compounds read low; B-score at 10 µM; 4% of 100,000 active; AID 449739;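 active means single-dose well whose peak fluorescence ratio is a statistical outlier from its plate by either plate-standardised score or position-corrected B-score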
D1 mod – allosterically modulates the human D1 dopamine receptor. AID 641. HEK293 D1, CRE-luciferase, dopamine EC30 potentiation; actives deviate in either direction. 5.9% of 58,000 active. B-score at 10 µM. P21728;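 active means luminescence count or its row- and column-corrected plate score outside the 99.7% band of the plate's sample wells, on either side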
hDAT+cocaine – changed human dopamine transporter uptake under cocaine IC80 | Q01959 | LLC-PK1 hDAT cells, [14C]-dopamine uptake with cocaine IC80; actives deviate in either direction | B-score at 10 µM | 1.3% of 110,000 active;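 active means Z score or B-score, a plate-position-corrected score, falls beyond the plate's 99.7% confidence bounds, in either direction; inactive means both scores lie inside the 99.7% bounds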
Target sequence (Q01959 whole entry, looked up): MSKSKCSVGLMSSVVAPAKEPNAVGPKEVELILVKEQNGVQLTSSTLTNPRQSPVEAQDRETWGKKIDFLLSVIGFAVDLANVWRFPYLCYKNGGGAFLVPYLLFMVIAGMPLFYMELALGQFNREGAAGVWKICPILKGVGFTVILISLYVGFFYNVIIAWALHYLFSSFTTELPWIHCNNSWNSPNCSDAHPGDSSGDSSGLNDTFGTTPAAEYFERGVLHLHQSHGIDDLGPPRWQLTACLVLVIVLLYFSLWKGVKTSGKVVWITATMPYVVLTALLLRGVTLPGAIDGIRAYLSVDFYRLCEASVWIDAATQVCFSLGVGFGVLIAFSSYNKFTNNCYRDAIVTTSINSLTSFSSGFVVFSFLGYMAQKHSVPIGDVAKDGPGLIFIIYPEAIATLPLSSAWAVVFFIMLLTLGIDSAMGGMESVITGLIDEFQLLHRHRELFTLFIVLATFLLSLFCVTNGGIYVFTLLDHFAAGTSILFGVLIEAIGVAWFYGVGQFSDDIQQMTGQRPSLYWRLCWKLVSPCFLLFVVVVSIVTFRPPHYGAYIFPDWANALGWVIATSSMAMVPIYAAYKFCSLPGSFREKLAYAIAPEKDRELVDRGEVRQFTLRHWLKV
PostGolgi ctrl – yeast control strain growth, post-Golgi counter-screen; 5% of 98,000 active; AID 738; efflux-deficient yeast background strain, growth absorbance A615, 16 h; inhibition, % at 10 µM
PLAP activator – activators of human placental alkaline phosphatase. P05187. purified PLAP enzyme, luminescent substrate read-out; active compounds read high. activation fold at 20 µM. 1.2% of 96,000 active; in the data active means activation fold above about 2
PostGolgi yeast – growth inhibition of a yeast mutant, post-Golgi transport screen | AID 739 | 0.9% of 98,000 active | post-Golgi transport phenotypic cell assay | inhibition, % at 10 µM;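 further: yeast cells grown in 1536-well plates; yeast grown about 18 h at 30C before absorbance read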
Hits are given with their value; – = inactive; · = not tested or not shown. Hits are enriched below; roughly 12% of the tested compounds scored in any of these assays. Unless noted, no stated cut-off is given here; in the data, active means inhibition above about 30%; inactive means the rest.

SMILES	Cav32 inh	D1 mod	hDAT+cocaine	PostGolgi ctrl	PLAP activator	PostGolgi yeast
CC1=CC(C)(C)N2C(=O)C3(SCC(=O)N3c3ccc(F)cc3)c3cc(C)cc1c32 (stereo not drawn)	–	·	–	50.1	–	–
COc1ccc(C(=O)NC(C)c2nnc(SCC(=O)Nc3nc4ccccc4s3)n2C)cc1 (stereo not drawn)	–	–	–	–	–	–
CCCCn1nc(NC(=O)c2cccs2)c2cc3cc(OC)ccc3nc21	-4.8	–	–	–	–	–
COc1ccc(N(CC(=O)NCc2ccccc2)S(=O)(=O)c2c(C)nn(C)c2C)cc1	–	·	–	–	–	–
CC(C)c1ccc(N(CC(=O)Nc2ccc(S(=O)(=O)N3CCOCC3)cc2)S(C)(=O)=O)cc1	-7.9	·	–	–	–	–
CCOC(=O)c1nnn(CC(=O)N2N=C(c3ccc(Cl)cc3)CC2c2ccccc2)c1C(=O)OCC (stereo not drawn)	–	·	–	·	·	·
CC(C)Cn1c2nc3ccccc3nc2c2c(=O)n(CCN3CCOCC3)cnc21	–	4.8	–	–	–	–
CCOc1ccccc1-c1nc(-c2cc3ccc(C)cc3[nH]c2=O)no1	–	–	–	30.8	·	–
Cc1cc(NC(=O)c2noc3c2CCCC3)nn1Cc1ccc(Cl)cc1	-4.8	–	–	–	–	–
Cc1ccc2nc(N3CCN(C(=O)c4cccs4)CC3)c(C#N)cc2c1	-4.8	–	–	–	–	–
O=C(C1CCCO1)N1CCN(S(=O)(=O)c2ccccc2)CC1 (stereo not drawn)	–	·	–	36	–	–
O=C(NCc1ccco1)c1ccc(Cn2c(=O)c3sccc3n(Cc3cccc(F)c3)c2=O)cc1	–	·	–	38	–	–
COc1cccc(C(=O)Nc2ccc(NC(C)=O)cc2)c1	–	·	–	–	–	–
Cc1ccc(NCc2nnc(SCCN3CCCCC3)n2CC2CCCO2)cc1Cl (stereo not drawn)	–	–	2.4	–	2	–
CCN(CC)c1ccc2cc(C(=O)Nc3ccc(-n4cnnn4)c(OC)c3)c(=O)oc2c1	·	–	·	·	–	·
CCOc1ccc2[nH]c(=O)c(CN(Cc3cccs3)C(CC)c3nnnn3C(C)(C)CC)cc2c1 (stereo not drawn)	-6.2	–	–	37	–	–
CC(C)NC(C(=O)Nc1cc(Cl)cc(Cl)c1)c1ccccc1 (stereo not drawn)	-4.6	·	–	–	–	–
Cc1ccc(C)c(NC(=S)NNC(=O)c2sccc2C)c1	–	·	–	–	2.6	–
CCCCCCCCSc1nnc(-c2ccc(OC)cc2)o1	–	·	–	–	–	–
CCn1c(=O)cc(SCC(=O)NCc2ccc(C)cc2)c2ccccc21	–	·	–	–	–	–
CCC(COC(=O)Nc1cccc(C)c1)NC(=O)OCC(C)C (stereo not drawn)	-4.7	–	–	–	–	–
O=C(NCCSCc1ccco1)Nc1ccc(Cl)cc1	·	–	–	–	–	–
O=C(Cn1nc(-c2ccccc2)ccc1=O)NCCN1CCN(Cc2ccccc2)CC1	–	-5	–	–	–	–
CC(Sc1ccc(Cl)cc1)C(=O)Nc1ccc2c(c1)OCO2 (stereo not drawn)	-5.8	·	–	·	·	·
COC(=O)C[C@H]1c2cc(C(F)(F)F)ccc2S(=O)(=O)N1Cc1ccc(OC)cc1	–	·	–	·	·	·
SMILES	Cav32 inh	D1 mod	hDAT+cocaine	PostGolgi ctrl	PLAP activator	PostGolgi yeast
C(=N\c1nc2ccccc2n1Cc1ccccc1)/c1cccs1	–	–	–	–	–	–
O=C(Oc1c(Cl)cc(Cl)c2cccnc12)N1CCCCC1	–	–	–	43	–	–
CC(C)c1nc(SCC(=O)c2ccccc2)c2c(=O)n(C)c(=O)n(C)c2n1	–	·	–	–	–	–
COc1ccccc1N1CCN(c2nc3ccccc3nc2C(C#N)C(=O)OC(C)C)CC1 (stereo not drawn)	-8.5	–	–	–	–	–
COc1cccc(C(=O)Nc2ccc(NC(=O)C(C)(C)C)cn2)c1	–	-6.3	–	–	–	–
COc1ccc(NC(=O)c2cccs2)cc1NC(=O)c1ccco1	–	·	–	–	–	–
Cc1c(Cl)cccc1-n1c(SCC(=O)N(C)Cc2ccccc2)nnc1-c1ccncc1	–	·	3.8	–	–	–
CC(Sc1ccc(Cl)cc1)C(=O)Nc1ccc(S(=O)(=O)N2CCOCC2)cc1 (stereo not drawn)	-5.1	·	–	–	–	–
Cn1c(SCC(=O)NC(C)(C)C)nnc1-c1cnccn1	–	·	–	–	–	–
Cc1ccc(Nc2cc(C)nc(-c3ccccc3O)n2)cc1	–	·	–	40	–	–
C=CCOC(=O)C1=C[C@@H](c2cn(C(C)=O)c3ccccc23)C[C@@H](OCc2ccc(CO)cc2)O1	–	·	–	·	·	·
